From PubChem BioAssay (Tox21)
Records with an inconclusive call do not appear. Some compounds were tested as several samples or in several runs, with calls that do not always agree. Calls of active or inactive are those of the source. Calls come from the whole dose curve; as a rule, active = well fitted activation curve with a large enough effect in the repeat runs; inconclusive = weak or mixed curves; inactive = flat fitted curve, though single readings scatter.

Test: A CellTox Green Cytotoxicity Assay to monitor cytotoxicity in HepG2 cells - 40 hour (AID 1224879); note: nearly all actives have a fitted effect of over 40% in size
Details: CellTox Green fluorescence; series mostly up to 76.8 µM; cytotoxicity increase: at the top concentration
Excerpt: National Center for Advancing Translational Sciences [NCATS]
NIH Chemical Genomics Center [NCGC]
U.S. Environmental Protection Agency [EPA]
National Institutes of Environmental Health Sciences [NIEHS]
National Toxicology Program [NTP]
Cell-based models are critical for drug discovery. Determining the natural cytotoxic effects resulting from test compounds is an essential research activity. A CellTox Green Cytotoxicity Assay to monitor cytotoxicity in real time of continues cell culture during 40 hours of the compound treatment was used to screen Tox21 10K library compounds in HepG2 cells. CellTox Green Cytotoxicity Assay is a nonlytic, homogeneous, biofluorescent method to measure cytotoxicity in cell culture after experimental manipulation. The assay system uses a proprietary asymmetric cyanine dye that is excluded from viable cells but preferentially stains the dead cell's DNA. […] Viable cells produce no appreciable increases in fluorescence. Therefore, the fluorescence signal produced by the binding interaction with dead cell DNA is proportional to cytotoxicity.
The mixture of HepG2 cell suspension and reagents were dispensed at 600cells/6 ul/well in 1536-well tissue culture treated black solid bottom plates using a Multidrop dispenser. After the assay plates were incubated at a 37 C/5% CO2 incubator for 5 hours, 23 nL of compounds dissolved in DMSO, positive and negative controls was transferred to the assay plate by a pintool work station. The plates were incubated at 37 C for 40 hours. The fluorescence intensity were measured at 0h, 8h, 16h, 24h, 32h and 40h time points using ViewLux plate reader during compound treatment.
% is set by controls: 0 for no effect and ±100 for the full control effect; potency is the fitted concentration of half-maximal effect.

Row | SMILES | cytotoxicity increase | Potency
1 | COc1cc2[nH]c(=O)[nH]c(=O)c2cc1OC | -19.3% [at 35.3 µM] (inactive) | –
2 | CC(=O)OCC(=O)[C@H]1CC[C@H]2[C@@H]3CCC4=CC(=O)CC[C@]4(C)[C@H]3CC[C@]12C | -0.577% [at 35.3 µM] (inactive) | –
3 | C=C(C)C(=O)OCCOC(=O)CC(C)=O | -3.37% (inactive) | –
4 | CCOC(=O)C(C)Oc1ccc(Oc2nc3ccc(Cl)cc3o2)cc1 (stereo not given) | 0.587% (inactive) | –
5 | C[Si](NC1CCCCC1)(NC1CCCCC1)NC1CCCCC1 | 23.7% (inactive) | –
6 | CCCCN(CCCC)C(=S)SSC(=S)N(CCCC)CCCC | 10.7% (inactive) | –
7 | CC1CC(=O)NN=C1c1ccc(NCC(C)(C)NCC(O)COc2cc(Cl)ccc2C#N)cc1 (stereo not given) | -0.423% [at 35.3 µM] (inactive) | –
8 | Cn1c(=O)c2c(ncn2CC(=O)O)n(C)c1=O | -15.9% [at 35.3 µM] (inactive) | –
9 | CCCCCCCCCCCC(=O)[O][Sn]([CH2]CCC)([CH2]CCC)[O]C(=O)CCCCCCCCCCC | – | 16.9 µM (active)
10 | O=C(O)c1c(O)c(-c2ccccc2)nc2ccccc12 | -17.5% [at 35.3 µM] (inactive) | –
11 | Cc1oc(C)c(C(=O)Nc2ccccc2)c1C | 1.74% (inactive) | –
12 | Nc1ccc(S(=O)(=O)O)c(N)c1 | 5.61% (inactive) | –
13 | CC(Cl)C(Cl)Cl (stereo not given) | 6.28% (inactive) | –
14 | Fc1ccccc1[C@@H](F)COC1CCC(Nc2ncnc3[nH]ncc23)CC1 (stereo not given in full) | 22.8% (inactive) | –
15 | C=CC(C)=CCC=C(C)C | -1.75% (inactive) | –
16 | Cc1ccccc1N1C(=O)c2cc(S(N)(=O)=O)c(Cl)cc2NC1C (stereo not given) | -3.06% [at 35.3 µM] (inactive) | –
17 | NC(=O)Nc1ccc(Cl)c(Cl)c1 | -14.4% (inactive) | –
18 | CN1CCN(c2c(F)cc3c(=O)c(C(=O)O)cn4c3c2OCN4C)CC1 | -7.78% [at 15.8 µM] (inactive) | –
19 | CC(=N\O)/C(C)=N/O | 6.16% (inactive) | –
20 | CCCCC(CC)C(=O)OCCOCCOCCOCCOC(=O)C(CC)CCCC (stereo not given) | -5.39% (inactive) | –

Row | SMILES | cytotoxicity increase | Potency
21 | CC(=O)Oc1ccc(C(=C2CCCCC2)c2ccc(OC(C)=O)cc2)cc1 | -12.8% [at 35.3 µM] (inactive) | –
22 | O=C(CCCN1CCC(O)(c2ccc(Br)cc2)CC1)c1ccc(F)cc1 | – | 23.9 µM (active)
23 | C[C@]12CCC(=O)C=C1C=C[C@@H]1[C@@H]2CC[C@@]2(C)[C@H]1CC[C@@]21CCC(=O)O1 | -2.95% [at 35.3 µM] (inactive) | –
24 | O=C(O)c1cccnc1C(=O)O | 0.683% (inactive) | –
25 | CC(C)(O)c1ccccc1CC[C@@H](SCC1(CC(=O)O)CC1)c1cccc(/C=C/c2ccc3ccc(Cl)cc3n2)c1 | 0.159% [at 35.3 µM] (inactive) | –
26 | CC1(C)O[C@@H]2C[C@H]3[C@@H]4CCC5=CC(=O)C=C[C@]5(C)[C@H]4[C@@H](O)C[C@]3(C)[C@]2(C(=O)CO)O1 | -16.6% [at 35.3 µM] (inactive) | –
27 | CC1(C)C(=O)N(Br)C(=O)N1Cl | -16.2% (inactive) | –
28 | COc1cc2ncnc(Nc3ccc(F)c(Cl)c3)c2cc1OCCCN1CCOCC1 | – | 23.9 µM (active)
29 | Nc1c(I)cc(I)c(C(=O)N(CCC(=O)O)c2ccccc2)c1I | 20.6% [at 35.3 µM] (inactive) | –
30 | CCCCCCOC(=O)CCCCCCCC(=O)OCCCCCC | -7.93% (inactive) | –
31 | Cc1cc(C(=C2C=CC(=Nc3ccc(S(=O)(=O)O)cc3S(=O)(=O)O)C=C2)c2ccc(Nc3ccc(S(=O)(=O)O)cc3)cc2)ccc1N | -12.4% [at 35.3 µM] (inactive) | –
32 | Cc1oncc1C(=O)Nc1ccc(C(F)(F)F)cc1 | – | 54.9 µM (active) and inactive
33 | NC(=O)Cn1c(=O)cc(CCN2CCN(c3nccc4sccc34)CC2)c2ccc(F)cc21 | 2.67% (inactive) | –
34 | NC(=O)N(O)[C@@H]1C=C[C@H](Oc2cccc(Oc3ccc(F)cc3)c2)C1 | – | 38.9 µM (active)
35 | CCNC(=O)N1CCN(CCCC(c2ccc(F)cc2)c2ccc(F)cc2)CC1 | – | 21.3 µM (active)
36 | C[N+]1(C)CCC(=C(c2ccccc2)c2ccccc2)CC1 | -6.72% [at 35.3 µM] (inactive) | –
37 | CCN(Cc1cccc(S(=O)(=O)O)c1)c1ccc(C(=C2C=CC(=[N+](CC)Cc3cccc(S(=O)(=O)[O-])c3)C=C2)c2ccccc2)cc1 | -3.05% [at 35.3 µM] (inactive) | –
38 | C=CC(C)(C)CC(=O)OC | -0.491% (inactive) | –
39 | COC(=O)[C@@H]1CC2=CC(=O)CC[C@]2(C)[C@@]23O[C@@H]2C[C@@]2(C)[C@@H](CC[C@@]24CCC(=O)O4)[C@H]13 | 7.58% [at 35.3 µM] (inactive) | –
40 | CC(=O)[C@H]1CC[C@H]2[C@@H]3C[C@H](C)C4=CC(=O)CC[C@]4(C)[C@H]3[C@@H](O)C[C@]12C | 4.42% [at 35.3 µM] (inactive) | –
